The full list was thinned out, with hits kept by preference.
mHTT CaM bind: mutant huntingtin-calmodulin interaction inhibitors – biochemical, AlphaScreen, primary screen. actives 3.6% (n = 190,000). P42858. AlphaScreen His-mHTT/GST-CaM binding, luminescence. AID 1671202, 2021. inhibition, % at 15 µM;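 also: 0% = both proteins with DMSO and 100% = one protein alone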
Pf apPOL block: Pf-apPOL inhibitors, biochemical, fluorescence; Recombinant Pf-apPOL, molecular beacon fluorescence, 1.5 h; inhibition, % at 10 µM; actives 0.25% (n = 210,000); AID 1794808, 2022
* marks the source's active call; other numbers are inactive results; · = no result given. Rule as the data show it: active = inhibition above about 50%; inactive = the rest.

SMILES	mHTT CaM bind	Pf apPOL block
Cc1ccccc1-n1c(O)c(C2=c3cc(Br)ccc3=NC2=O)sc1=O	63*	7
Cc1cc(Cl)ccc1N1CCN(C(=O)c2ccc(C(F)(F)F)cc2)C(C)C1=O (stereo not drawn)	2	-3
O=C(Cc1c[nH]c2ncccc12)NCc1ccc(C(F)(F)F)cc1	-10	86*
N=C1S/C(=C\c2ccc(-c3ccc(F)cc3F)o2)C(=O)N1c1nccs1	5	0
COc1ccc(-n2nc3c(c2NC(=O)/C=C/c2ccccc2)CS(=O)(=O)C3)cc1	1	-4
Cc1ccc(-c2n[nH]c3c2CN(C(=O)NCc2ccco2)CC3)cc1	64*	-1
CCC(C)(C)C(=O)N1CC(c2nc(C)no2)C2(CCOCC2)C1 (stereo not drawn)	-1	0
Cc1ccnc(SCc2cc(=O)c(OC(=O)C(C)(C)Oc3ccc(Cl)cc3)co2)n1	99*	2
CCOc1ccc(S(=O)(=O)N2CCC(c3noc(-c4cccc(F)c4)n3)CC2)cc1	5	-5
c1cc(Nc2ncnc3sc4c(c23)CCC4)ccn1	4	4
Cc1nc(Nc2ccccn2)sc1C(=O)N1CCN(c2ccccc2F)CC1	59*	-8
O=C(Nc1cccc(Br)c1)N1CCc2nc(-c3ccc(Cl)cc3)ncc2C1	-25	-1
COc1ccc(-n2ncc3c(NCCc4ccc(Cl)cc4)ncnc32)cc1	7	-8
COCCN1C(=O)c2ccccc2C(C(=O)Nc2cc(C)ccn2)C1c1cn(C)c2ccccc12 (stereo not drawn)	54*	-3
Cc1ccc(C2=NN(CC(=O)NCc3ccc(F)cc3)C(=O)CC2)cc1	9	-10
Oc1ccc(Cl)cc1C1=NNC(c2cccs2)C1 (stereo not drawn)	52*	-1
COc1ccccc1C1=N/C(=C/c2cccc(Cl)c2Cl)C(=O)O1	4	0
CC1=NN(c2ccccc2)C(=O)/C1=C/c1ccc(-c2ccc([N+](=O)[O-])cc2)o1	1	0
Cc1onc(-c2c(Cl)cccc2Cl)c1C(=O)Sc1ccc(C(F)(F)F)cn1	·	-3
Cc1ccc(-n2nc3c(c2NC(=O)COc2ccccc2)CSC3)cc1	17	-6
COCCN1C(=O)c2ccccc2C(C(=O)N(C)c2ccc(C(C)C)cc2)C1c1ccc(F)cc1 (stereo not drawn)	57*	-2
c1ccc2c(c1)CCCN2c1ncnc2c1nc1n2CCCCC1	1	-4
CC(O)(CNC(=O)Nc1ccc(F)cc1)c1cccs1 (stereo not drawn)	-6	1
Cn1cnnc1SCC(=O)c1cccs1	-5	98*
Cc1cccc(C(=O)N2CCc3c(c(C(=O)NCc4ccccc4)nn3C)C2)c1	88*	-12
SMILES	mHTT CaM bind	Pf apPOL block
CC1(C)CC(=O)C(C=Nc2ccccc2Cl)=C(O)C1	-3	1
Cc1ccc(N2C(=O)CSC2c2ccc3c(c2)OCO3)cc1 (stereo not drawn)	1	-2
Cc1cc(C)nc(-n2ncc3c2CC(c2cccs2)CC3=O)n1 (stereo not drawn)	5	-2
O=C(O)C1CSC(c2cccc([N+](=O)[O-])c2)N1 (stereo not drawn)	4	2
COc1ccc(NC2=C(C)C(=O)CC2)cc1	-3	-2
CCNS(=O)(=O)c1cccnc1Nc1cccc(Cl)c1	-14	-2
COc1ccc(C(=O)CC2(O)C(=O)N(Cc3ccc(Cl)cc3)c3ccccc32)cc1[N+](=O)[O-] (stereo not drawn)	100*	-8
COc1ccc(OC)c(S(=O)(=O)NCC(O)Cc2ccccc2)c1 (stereo not drawn)	-17	-7
Cc1ccc(-c2nc(NC(=O)c3csc(-c4cccs4)n3)sc2C)cc1Cl	·	2
COc1cccc(C2CC(c3ccc(Br)cc3)Nc3ncnn32)c1OC (stereo not drawn)	51*	-8
O=C(Nc1nnc(C2CC(=O)N(c3ccc(F)cc3)C2)o1)c1ccccc1F (stereo not drawn)	61*	1
c1cncc(CNCc2ccco2)c1	·	0
COc1ccc(-c2csc(Nc3cc(C)ccn3)n2)cc1	-5	-2
COc1ccc(C(C[N+](=O)[O-])c2c(O)cc(C)oc2=O)cc1 (stereo not drawn)	6	1
CN1CCN(c2cccc3c2S(=O)(=O)N[C@H](Cc2ccccc2)CO3)CC1	-3	-8
COc1cccc2cc(-c3cc(=O)oc4cc(C)c(OC(C)=O)cc34)oc12	-12	1
O=C(Nc1cccnc1)c1ccc(Cl)cc1Cl	-1	-2
CC(=O)Nc1ccc(C2OC3=C(C(=O)CC(C)(C)C3)C(N)=C2C#N)cc1 (stereo not drawn)	17	-3
O=C1CC(Cc2ccccc2)C(=O)N1c1ccc(O)cc1 (stereo not drawn)	0	1
COc1ccc(C=Nc2ccc3ncccc3c2)cc1	31	-2
Cc1ccc(S(=O)(=O)N2CCC(C(=O)N(Cc3ccccc3)Cc3ccccc3)CC2)cc1	1	2

Screening results deposited in PubChem by University of Kansas High Throughput Screening Laboratory.
